The supplement of paper PMC11624193, “Coupling cellular drug-target engagement to downstream pharmacology with CeTEAM” (Nature Communications, 2024)
Counter-ions that a name gives are not always drawn. A number with no mark means an inactive call.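 The calls were made as follows: active = log2 fold change beyond 2 SD from the library mean after excluding viability outliers; inactive = within 2 SD.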

biological target: PARP1 L713F-nLuc biosensor (HCT116) (UniProt P09874); assay: PARP1 L713F-nLuc/akaLuc ratio relative to DMSO control (biosensor stabilization) (fold change); higher = more PARP1 biosensor stabilization (target engagement / stabilizer), active = hit call of the paper; conditions: stock concentration (mM; final µM = stock mM x 1): 10; 24 h
Sequence (P09874 whole entry L713F, looked up): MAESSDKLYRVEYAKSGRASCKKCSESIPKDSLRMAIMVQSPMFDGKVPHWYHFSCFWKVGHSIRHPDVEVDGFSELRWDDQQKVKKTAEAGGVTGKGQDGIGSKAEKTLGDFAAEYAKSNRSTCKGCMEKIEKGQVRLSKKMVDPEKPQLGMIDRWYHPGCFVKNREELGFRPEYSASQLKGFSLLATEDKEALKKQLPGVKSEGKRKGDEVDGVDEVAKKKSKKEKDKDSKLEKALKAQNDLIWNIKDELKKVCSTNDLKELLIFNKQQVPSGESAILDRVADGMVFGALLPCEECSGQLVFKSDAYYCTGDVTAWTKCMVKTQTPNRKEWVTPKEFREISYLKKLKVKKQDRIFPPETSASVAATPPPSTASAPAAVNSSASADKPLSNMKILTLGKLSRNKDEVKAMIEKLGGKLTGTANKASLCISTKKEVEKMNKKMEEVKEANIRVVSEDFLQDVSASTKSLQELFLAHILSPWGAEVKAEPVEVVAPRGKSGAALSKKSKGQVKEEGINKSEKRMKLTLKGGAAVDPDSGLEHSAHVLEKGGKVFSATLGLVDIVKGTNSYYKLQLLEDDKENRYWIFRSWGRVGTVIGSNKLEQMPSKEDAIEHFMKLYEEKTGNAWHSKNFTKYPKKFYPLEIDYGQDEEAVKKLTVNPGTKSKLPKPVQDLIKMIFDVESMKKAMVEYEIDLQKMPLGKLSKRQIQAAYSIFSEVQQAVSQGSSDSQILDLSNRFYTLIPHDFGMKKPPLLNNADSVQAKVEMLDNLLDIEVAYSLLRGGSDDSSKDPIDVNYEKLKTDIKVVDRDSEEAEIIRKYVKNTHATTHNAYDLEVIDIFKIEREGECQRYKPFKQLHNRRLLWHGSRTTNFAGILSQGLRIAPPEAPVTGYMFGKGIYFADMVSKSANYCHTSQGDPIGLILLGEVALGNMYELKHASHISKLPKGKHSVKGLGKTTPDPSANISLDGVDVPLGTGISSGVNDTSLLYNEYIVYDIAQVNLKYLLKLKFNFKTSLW

Going from COc1ccc(C(NC(=O)c2cnc(-c3cccnn3)[nH]c2=O)c2ccc(OC)cc2)cc1 to COc1ccc(/C=C/C(=O)NO)c(-c2ccc(-c3ccccc3)cc2)c1, the “PARP1 L713F-nLuc/akaLuc ratio” value falls from 0.884 to 0.65.

First: CC(=O)Nc1ccc(C(=O)Nc2ccc(F)cc2N)cc1
Second: CC(=O)Nc1cc(Oc2ccc3c(nc(Nc4ccc(F)cc4F)n3C)c2C)ccn1
The “PARP1 L713F-nLuc/akaLuc ratio” value of the first is higher: 0.984 for the first, 0.89 for the second.

Compared with Cc1ccc2[nH]c3c(c2c1)CCCC3C(N)=O (stereo unspecified), C=C(c1ccc(C(=O)O)cc1)c1cc2c(cc1C)C(C)(C)CCC2(C)C [Bexarotene] is lower in “PARP1 L713F-nLuc/akaLuc ratio” value: 1.25 for the first, 0.719 for the second.

Going from CN(C)CCCN(CC[C@H](N)C(=O)O)C[C@H]1O[C@@H](n2cnc3c(N)ncnc32)[C@H](O)[C@@H]1O [GSK2807 (Trifluoroacetate)] to O=C(O)CNC(=O)c1c(O)cc(CCc2ccccc2)n2ncnc12 [Enarodustat], the “PARP1 L713F-nLuc/akaLuc ratio” value rises from 0.926 to 1.29.

First: CC[C@]1(O)C[C@@H]2CN(CCc3c([nH]c4ccccc34)[C@@](C(=O)OC)(c3cc4c(cc3OC)N(C)[C@H]3[C@@](O)(C(=O)OC)[C@H](OC(C)=O)[C@]5(CC)C=CCN6CC[C@]43[C@@H]65)C2)C1 [Vinblastine sulfate]
Second: CC(=O)O[C@@]12CO[C@@H]1C[C@H](O)[C@@]1(C)C(=O)[C@H](O)C3=C(C)[C@@H](OC(=O)[C@H](O)[C@@H](NC(=O)OC(C)(C)C)c4ccccc4)C[C@@](O)([C@@H](OC(=O)c4ccccc4)[C@H]21)C3(C)C [Docetaxel]
The “PARP1 L713F-nLuc/akaLuc ratio” value of the first is lower: 1.03 for the first, 1.44 for the second.

Going from Cc1cc(Nc2cc3ncccc3c(N[C@@H]3C[C@H]4CC[C@@H](C3)N4CCC#N)n2)n[nH]1 [Izencitinib] to CN(C)C(=O)/C(C#N)=C/c1ccc(-c2nc3cnc4[nH]ccc4c3n2C2CCCCC2)o1, the “PARP1 L713F-nLuc/akaLuc ratio” value rises from 0.804 to 1.08.

First: CCN(C(=O)c1cc(F)ccc1Oc1cncnc1N1CC2(CCN(C[C@H]3CC[C@H](NS(=O)(=O)CC)CC3)CC2)C1)C(C)C
Second: CCS(=O)(=O)N1CCN(c2ccc(Nc3ncc(C(N)=O)c(NC4CC4)n3)cc2)CC1 [Cerdulatinib (hydrochloride)]
The “PARP1 L713F-nLuc/akaLuc ratio” value of the first is lower: 0.797 for the first, 1.06 for the second.

Going from CN(C)C[C@@H]1CCn2cc(c3ccccc32)C2=C(C(=O)NC2=O)c2cn(c3ccccc23)CCO1 to Cc1cn(CCN2CCN(c3ccccc3-c3cc(C#N)cc(C(=O)NCCCN4CCCC4)c3)CC2)c2ccccc12, the “PARP1 L713F-nLuc/akaLuc ratio” value falls from 0.636 to 0.612.

First: Nc1nc(Nc2ccc(S(N)(=O)=O)cc2)nn1C(=O)c1c(F)cccc1F
Second: CC1(C)CNc2cc(NC(=O)c3cccnc3NCc3ccncc3)ccc21 [Motesanib Diphosphate (AMG-706)]
The “PARP1 L713F-nLuc/akaLuc ratio” value of the first is lower: 0.483 for the first, 1.5 for the second.

Going from C[C@@H](Nc1cc(F)cc(F)c1)c1cc(C(=O)N(C)C)cc2c(=O)cc(N3CCOCC3)oc12 to O=[N+]([O-])c1c(Nc2cc(F)cc(Cl)c2)ccc2nonc12, the “PARP1 L713F-nLuc/akaLuc ratio” value rises from 0.667 to 1.45.

Compared with CO[C@H]1CNC[C@@H](OCC2CCC(F)(F)CC2)[C@@H]1Nc1ncc(-c2cncc(C)c2)c2cc(C)c(=O)[nH]c12, COc1cc2c(NC3CCN(C(C)C)CC3)nc(C3CCCCC3)nc2cc1OCCCN1CCCC1 is lower in “PARP1 L713F-nLuc/akaLuc ratio” value: 1.63 for the first, 0.748 for the second.

First: O=C1NC(=O)/C(=C\c2cccc(C(F)(F)F)c2)S1
Second: O=C(O)c1c[nH]c2cc(Cl)c(-c3ccc(C4(O)CCC4)cc3)cc12
The “PARP1 L713F-nLuc/akaLuc ratio” value of the first is higher: 0.962 for the first, 0.446 for the second.

Compared with C[C@H](Nc1ncnc2nc[nH]c12)c1cc2cccc(Cl)c2c(=O)n1-c1ccccc1 [Duvelisib (IPI-145, INK1197)], CN(C)C[C@@H]1CCn2cc(c3ccccc32)C2=C(C(=O)NC2=O)c2cn(c3ccccc23)CCO1 [Ruboxistaurin (hydrochloride)] is lower in “PARP1 L713F-nLuc/akaLuc ratio” value: 0.838 for the first, 0.778 for the second.

First: CCOC(=O)c1cnc(NC2(c3ccccc3)CC2)nc1
Second: C=C(C)[C@@H]1CCC(C)=C[C@H]1C1=C(O)C(=O)C(CCCCC)=C(NCc2ccccc2)C1=O
The “PARP1 L713F-nLuc/akaLuc ratio” value of the first is lower: 0.982 for the first, 1.39 for the second.

With O=C(O)CCCCC(CCSCc1ccccc1)SCc1ccccc1 (stereo unspecified) the “PARP1 L713F-nLuc/akaLuc ratio” value was 1.06.

O=C(c1cc(Cn2c(=O)[nH]c(=O)c3c(F)cccc32)ccc1F)N1CCN(c2ncccn2)CC1 [Senaparib] was tested, and the “PARP1 L713F-nLuc/akaLuc ratio” value was 3.98 (active).
O=c1[nH]nc2c3c(cccc13)N=C(CN1Cc3ccccc3C1)N2 was tested, and the “PARP1 L713F-nLuc/akaLuc ratio” value was 8.18 (active).
